Results from article PMC5540273 (PLoS ONE, 2017).

Legend:
Details in all cases: concentration: 1 μM, replicates: in singlicate; n = 1
PIK3C2G = system: PIK3C2G
PIK3CA = system: PIK3CA
PIK3CB = system: PIK3CB
PIK3CD = system: PIK3CD
PIK3CG = system: PIK3CG
PIK4CB = system: T1, PIK4CB
T1 construct: gene PI4KB

PIKFYVE = system: PIKFYVE
PIM1 = system: PIM1
PIM2 = system: PIM2
PIM3 = system: PIM3
PIP5K1A = system: PIP5K1A
PIP5K1C = system: PIP5K1C
PIP5K2B = system: PIP5K2B
PIP5K2C = system: T2, PIP5K2C
T2 construct: gene PIP4K2C

PKAC-alpha = system: T3, PKAC-alpha
T3 construct: gene PRKACA

PKAC-beta = system: T4, PKAC-beta
T4 construct: gene PRKACB

PKMYT1 = system: PKMYT1
PKN1 = system: PKN1
PKN2 = system: PKN2
PLK1 = system: PLK1
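Also: KINOMEscan kinase panel screen.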

SMILES | %Inh (PIK3C2G) | %Inh (PIK3CA) | %Inh (PIK3CB) | %Inh (PIK3CD) | %Inh (PIK3CG) | %Inh (PIK4CB) | %Inh (PIKFYVE) | %Inh (PIM1) | %Inh (PIM2) | %Inh (PIM3) | %Inh (PIP5K1A) | %Inh (PIP5K1C) | %Inh (PIP5K2B) | %Inh (PIP5K2C) | %Inh (PKAC-alpha) | %Inh (PKAC-beta) | %Inh (PKMYT1) | %Inh (PKN1) | %Inh (PKN2) | %Inh (PLK1)
CCn1cnc2c(NCc3ccccc3)ncnc21 [SKF-96418] | 0% | 0% | 0% | 0% | 0% | 4% | 23% | 21% | 0% | 0% | 21% | 22% | 0% | 0% | 0% | 0% | 0% | 0% | 0% | 14%
c1ccc(Oc2ccc(Nc3ccnc4cc(-c5ccc(CN6CCCCC6)o5)ccc34)cc2)nc1 [GW567143] | 0% | 0% | 0% | 0% | 0% | 0% | 0% | 0% | 0% | 0% | 9% | 47% | 0% | 48% | 2% | 0% | 0% | 0% | 0% | 5%
COc1cccc(NC(=O)NCCNc2ccnc(Nc3ccc(F)cc3)n2)c1 [GSK1379879] | 10% | 0% | 0% | 0% | 0% | 0% | 8% | 13% | 0% | 0% | 40% | 63% | 13% | 29% | 0% | 0% | 1% | 12% | 0% | 0%
NCCC(NC(=O)c1cc(Br)c(-c2ccnc3[nH]ccc23)s1)c1ccccc1.O=C(O)C(F)(F)F.O=C(O)C(F)(F)F (centres unmarked) [GSK1307810] | 0% | 0% | 6% | 7% | 2% | 8% | 9% | 66% | 95.5% | 45% | 82% | 81% | 0% | 57% | 99.4% | 99.6% | 0% | 50% | 87% | 0%
Cc1nn2c(=O)cc(N3CCO[C@H](C)C3)nc2n1Cc1cccc(Cl)c1Cl [GSK2373693] | 89% | 23% | 0% | 100% | 94% | 11% | 8% | 10% | 0% | 0% | 0% | 83% | 4% | 0% | 23% | 14% | 62% | 43% | 0% | 0%
Cc1ccc(NC(=O)c2ccnc(N3CCCCC3)c2)cc1-c1ccc(C(=O)NCC2CC2)cc1 [GW775610] | 0% | 0% | 0% | 0% | 36% | 8% | 24% | 0% | 0% | 0% | 0% | 5% | 0% | 14% | 0% | 10% | 8% | 0% | 0% | 0%
O=C(Nc1n[nH]c2nc(-c3ccccc3O)ccc12)C1CC1 [SB-711880] | 0% | 0% | 0% | 0% | 17% | 24% | 30% | 0% | 0% | 0% | 0% | 77% | 0% | 43% | 0% | 0% | 7% | 0% | 0% | 0%
Cc1cccc(Nc2nc(NCCN)ncc2C(N)=O)c1 [GSK1292139] | 0% | 0% | 0% | 2% | 2% | 22% | 0% | 28% | 35% | 58% | 50% | 83% | 15% | 20% | 0% | 0% | 7% | 18% | 29% | 6%
CN(C)CCOc1ccc(-c2cc(-c3ccc(Cl)c(O)c3)c(-c3ccncc3)[nH]2)cc1.Cl.Cl [SB-684387] | 30% | 9% | 54% | 8% | 13% | 26% | 45% | 22% | 0% | 13% | 45% | 54% | 7% | 20% | 33% | 10% | 0% | 39% | 0% | 3%
CS(=O)(=O)c1cccc(CNc2nc(Nc3ccc4c(c3)CCC(=O)N4)ncc2C(F)(F)F)c1 | 9% | 0% | 3% | 0% | 0% | 0% | 28% | 10% | 0% | 32% | 61% | 58% | 59% | 69% | 0% | 0% | 0% | 49% | 2% | 0%
